The structures appear in SMILES notation. Results filed as inconclusive are left out. Values without a mark were called inactive. Active and inactive are the calls of the source. The call rests on the fitted dose curve; in most records, active means well fitted cell-killing curve with a large enough effect; inconclusive means small, poorly fitted or top-dose-only effect, or effect the other way; inactive means no such curve, though single readings can be large or run the other way.

The nature of assay [1]: Viability qHTS for spleen associated tyrosine kinase inhibitor (SYKi) naive MV4-11 cells (AID 1963823). Further: nearly all actives have a fitted effect of over 40% in size. In short, it runs like this:
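Viability of MV4-11 AML cells lacking prior SYK inhibitor exposure is scored by CellTiter-Glo luminescence following 72 hr compound incubation at 37 C, 5% CO2, seeded at 500 cells per well.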

A short description of assay [2]: Viability qHTS for spleen associated tyrosine kinase inhibitor (SYKi) drug resistant MV4-11 cells (AID 1963824). Further: nearly all actives have a fitted effect of over 35% in size. In short, it runs like this:
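SYK inhibitor-resistant MV4-11 AML cells, 500 per well, added to predispensed compounds and incubated 72 hr at 37 C, 5% CO2. Viability measured by CellTiter-Glo luminescence after 10 min at room temperature.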
(In general: qHTS replaces the single test concentration by a dilution series.)
Potency means the concentration at half of the fitted maximal effect.

`CC12CC(c3ccoc3)OC(=O)C1CCC1(C)C2CCC(O)C1(C)O` (configuration not stated): the Potency entry in assay [1] and in assay [2] was “inactive” in each case.
Turning to `CC(C)[C@@H](c1ccc(C(F)(F)F)cc1CN(Cc1cc(C(F)(F)F)cc(C(F)(F)F)c1)c1nnn(C)n1)N1CCC(C(=O)O)CC1`, the Potency in assay [1] was 16.4 µM (active); in assay [2], 20.6 µM (active).
In the case of `C=C[C@@]12COC(=O)C(=C)C1[C@@H](O)[C@H](C(=C)C(=O)OC)[C@@H](OC(=O)C(=C)CO)C2` (some centres not stated), the Potency in assay [1] is 1.78 µM (active); in assay [2] it was 1.59 µM (active).
For `O=C(/C=C/c1ccc(O)cc1)OC[C@]12O[C@H]1[C@@H](O)[C@@H]1C=CO[C@@H](O[C@@H]3O[C@H](CO)[C@@H](O)[C@H](O)[C@H]3O)[C@@H]12`, the Potency result in assay [1] and in assay [2] was “inactive” in each case.
Turning to `C[C@@H](CC[C@@H]1[C@@]2(C)CCCC(C)(C)C2CC[C@@]1(C)O)CC(=O)O` (some centres not stated), the Potency result in assay [1] and in assay [2] was “inactive” in each case.
Consider `C/C=C(\C)C(=O)O[C@H]1C=CC(=O)O[C@H]1/C=C/[C@H](O)[C@@H](C)O`, for which the Potency in assay [1] is 9.2 µM (active); in assay [2], 7.31 µM (active).
The corresponding values for `CN1CCc2cccc3c2[C@H]1Cc1ccc(O)c(O)c1-3` are 5.96 µM (active) and 3.76 µM (active).
The like results for `O=C(O)CCc1cc2ccoc2cc1O[C@@H]1O[C@H](CO[C@@H]2OC[C@](O)(CO)[C@H]2O)[C@@H](O)[C@H](O)[C@H]1O` were, in that order, “inactive” and “inactive”.
The corresponding values for `CC1CCC2(C=O)C(CO)=CCCC2C1(C)CC(=O)O` (configuration not stated) are “inactive” and “inactive”.
As to `CC1CCC23COC(=O)C2=CC(O)CC3C1(C)CCC1=CC(=O)OC1O` (configuration not stated), the Potency entry in assay [1] and in assay [2] was “inactive” each time.
For `CC(C)C(C#N)O[C@@H]1O[C@H](CO[C@@H]2OC[C@](O)(CO)[C@H]2O)[C@@H](O)[C@H](O)[C@H]1O` (some centres not stated), the Potency result in assay [1] and in assay [2] was “inactive” throughout.
With `C=C1CC2C3(C)C=CC(=O)OC(C)(C)C3CC(OC(C)=O)C2(C)C2C(=O)OC(C)C(=O)C12C` (configuration not stated), the Potency result in assay [1] and in assay [2] was “inactive” each time.
`CNC(=O)[C@H]1O[C@@H](n2cnc3c(NCc4ccc(N)c(I)c4)ncnc32)[C@H](O)[C@@H]1O`: the viability (% of control) in assay [1] is 77.1% [at 9.25 µM]. Also, the viability, % of control in assay [2] is 80.4% [at 9.25 µM].
Turning to `Cn1ncc(Cl)c1-c1cc(C(=O)N[C@H](CN)Cc2ccc(F)c(F)c2)oc1Cl`, the Potency in assay [1] is 2.59 µM (active); in assay [2], 8.2 µM (active).
The corresponding values for `CN[C@@H]1[C@@H](O)[C@@H](O[C@@H]2[C@@H](O)[C@H](O[C@H]3O[C@@H]([C@@H](C)NC)CC[C@H]3N)[C@@H](N)C[C@H]2N)OC[C@]1(C)O` are “inactive” and “inactive”.
As to `COC(=O)C1=COC(OC2OC(CO)C(O)C(O)C2O)C2C(COC(=O)/C=C/c3ccc(O)cc3)C(O)C(O)C12` (configuration not stated), the Potency entry in assay [1] and in assay [2] was “inactive” in each case.
`CC1CCCC[C@H]2C(=O)C=C[C@H](O)[C@@H]2CC(=O)O1` (some centres not stated): the Potency in assay [1] and in assay [2] was 0.731 µM (active) in each case.
Take `OCCc1ccc(O[C@@H]2O[C@H](CO)[C@@H](O)[C@H](O)[C@H]2O)c(O)c1`: the Potency result in assay [1] and in assay [2] was “inactive” throughout.
As to `CC1=C(CCC(C)O[C@@H]2O[C@H](CO)[C@@H](O)[C@H](O)[C@H]2O)C(C)(C)CCC1=O` (some centres not stated), the Potency result in assay [1] and in assay [2] was “inactive” throughout.
For the compound `CCOC(=O)[C@@H](N)Cc1ccc(-c2cc(O[C@H](c3ccc(Cl)cc3-n3ccc(C)n3)C(F)(F)F)nc(N)n2)cc1`, the figures for the Potency in assay [1] and in assay [2] were 8.33 µM (active) and 4.17 µM (active), respectively.
The corresponding values for `O=C(Nc1ccc(CN2CCOCC2)cc1)c1ccc(-c2cccc(Cl)c2)o1` are 8.2 µM (active) and 9.2 µM (active).
The corresponding values for `CC(=O)NCCCCn1c2c(c3ccccc31)C(=O)NCC2` are “inactive” and “inactive”.
In the case of `CC1CCC2C(C)(C)C(O)CCC2(C)C12Cc1c(O)cc3c(c1O2)CN(C(CCCN=C(N)N)C(=O)O)C3=O` (configuration not stated), the Potency was 3.17 µM (active) in assay [1] and 5.63 µM (active) in assay [2].
The corresponding values for `Cc1cc(=O)[nH]c(=S)[nH]1` are “inactive” and “inactive”.
The like results for `CC(/C=C/[C@]1(O)[C@@]2(C)CO[C@@]1(C)C[C@@H](O)C2)=C\C(=O)O[C@@H]1O[C@H](CO)[C@@H](O)[C@H](O)[C@H]1O` were, in that order, “inactive” and “inactive”.
For `C[C@@H]1O[C@@H](O[C@@H]2[C@@H](O)[C@H](O[C@@H]3[C@@H](O)[C@@H](O)[C@H](O[C@H]4[C@H](OC(=O)[C@]56CCC(C)(C)C[C@H]5C5=CCC7[C@@]8(C)C[C@H](O)[C@H](O[C@@H]9O[C@H](C(=O)O)[C@@H](O)[C@H](O)[C@H]9O)[C@@](C)(CO)C8[C@H](O)C[C@@]7(C)[C@]5(C)C[C@H]6O)O[C@@H](CO)[C@@H]4O)O[C@H]3C)OC[C@H]2O)[C@H](O)[C@H](O)[C@H]1O` (some centres not stated), the viability (% of control) in assay [1] was 90.8% [at 9.25 µM]. Further, the viability, % of control in assay [2] was 95.2% [at 9.25 µM].

These data come from PubChem BioAssay (NCATS).
